Results on eight molecules are retold here after PubChem BioAssay (Tox21).

Assay [1] in a line: Nuclear factor erythroid 2-related factor 2/antioxidant responsive element (Nrf2/ARE) small molecule agonists: qHTS cell viability counter screen in human keratinocytes (AID 1919968; active = well fitted curve in the direction sought with a large enough effect in the repeat runs; an effect the other way counts as inactive or inconclusive; also: nearly all actives have a fitted effect of over 55% in size). An outline of the steps:
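In human HaCaT keratinocytes stably expressing an ARE-driven luciferase, compound exposure lasted 23 h at 37 C under 5% CO2. Viable cells are quantified with a protease-based fluorogenic reagent (CellTiter-Fluor) read 1 h after addition.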
(In general: qHTS replaces the single test concentration by a dilution series.)

Assay [2] in a line: Nuclear factor erythroid 2-related factor 2/antioxidant responsive element (Nrf2/ARE) small molecule agonists: luciferase reporter gene qHTS assay in human keratinocytes (AID 1919969; also: nearly all actives have a fitted effect of over 35% in size; also: potency is read from the fitted curve at half-maximal effect). (A reporter such as luciferase makes a cellular process visible.)
Assay [3] has as its target Gonadotropin-releasing hormone receptor (Homo sapiens) (UniProt P30968). Put plainly: Human gonadotropin-releasing hormone receptor (GnRHR) small molecule agonists, calcium flux assay in GnRHR-HEK293 cells (AID 1920063). Also: nearly all actives have a fitted effect of over 35% in size. Put shortly:
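Intracellular calcium rise is the read-out: engineered human GnRHR HEK293 cells, dye-loaded, are exposed to DMSO-dissolved compounds and fluorescence at Ex/Em 480/540 is tracked for 3 min.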

In assay [4] the target is KiSS-1 receptor (Homo sapiens) (UniProt Q969F8). Put plainly: Human kisspeptin (KISS1R) small molecule agonists, calcium flux assay in KISS1R-HEK293 cells (AID 1920064; active = well fitted curve in the direction sought with a large enough effect in the repeat runs; an effect the other way counts as inactive or inconclusive). An outline of the steps: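 Concentration-response testing used 15 concentrations in triplicate on human KISS1R-expressing HEK293 cells. Calcium-dependent fluorescence (Ex/Em 480/540) was followed kinetically for 3 min after compound transfer.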
Background: A change in cytosolic calcium serves as a functional read-out for many receptors and channels.

Assay [5] in a line: G protein-coupled receptor (GPCR) small molecule agonists, calcium flux assay: HEK293 wild type cell line counter screen (AID 1920065). An outline of the steps:
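Fluorescence intensity signals activation. After overnight (18 h) culture and a 1 h calcium dye load at 37 C, compounds are added by pin tool and the plate read at 480/540 nm for 3 min in 1 s steps.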

Assay [6] is described as follows: p53 small molecule agonists, cell-based qHTS assay with human liver microsomes (AID 1963577).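 Also: p53 response element beta-lactamase reporter cells with liver microsomes plus NADPH.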 Put shortly:
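p53RE-bla cells; 5 h settle, 37 C/5% CO2; cpd + HLM 0.5 mg/mL + NADPH 0.5 mg/mL (final); 16 h 37 C; LiveBLAzer 2 h RT dark; fluorescence readout.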

Assay [7] in a line: p53 small molecule agonists, cell-based qHTS assay with rat liver microsomes (AID 1963578). Put shortly: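 Rat liver microsome activation: microsomes 0.5 mg/mL, NADPH 0.5 mg/mL final; p53RE-bla cells, 16 h 37 C; LiveBLAzer readout, 2 h RT dark.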
A short description of assay [8]: p53 small molecule agonists, cell-based qHTS assay with human liver microsomes: qHTS cell viability counter screen (AID 1963579). Also: nearly all actives have a fitted effect of over 45% in size. An outline of the steps: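 Luminescent CellTiter-Glo read-out, 30 min at room temperature, gauged cytotoxicity in p53RE-bla cells exposed 16 h at 37 C to DMSO-dissolved compounds with metabolic activation by human liver microsomes and NADPH, each 0.5 mg/mL final.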

Assay [9] can be described thus: p53 small molecule agonists, cell-based qHTS assay with rat liver microsomes: qHTS cell viability counter screen (AID 1963580). Also: nearly all actives have a fitted effect of over 45% in size. An outline of the steps:
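After the beta-lactamase ratio was read, CellTiter-Glo was added to the same wells and luminescence measured at 30 min; cells had been treated 16 h at 37 C with compounds, rat liver microsomes and NADPH (0.5 mg/mL final each).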

Assay [10] in a line: p53 small molecule agonists, cell-based qHTS assay: qHTS cell viability counter screen (AID 1963581). Also: nearly all actives have a fitted effect of over 45% in size. An outline of the steps: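 Luminescence from CellTiter-Glo, reflecting ATP content, serves as the cytotoxicity measure; it is taken after the 2 h reporter substrate step in HCT-116 p53RE-bla cells dosed for 16 h at 37 C.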
A short description of assay [11]: p53 small molecule agonists, cell-based qHTS assay (AID 1963582; active = well fitted activation curve with a large enough effect in the signal ratio in the repeat runs, not every such curve was filed as active; the % refers to the signal ratio). Put shortly: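 After plating, p53RE-bla cells sat 5 h in the incubator; compounds or DMSO vehicle were pinned in; a 16 h incubation at 37 C followed; FRET substrate was added and, 2 h later at RT, fluorescence was measured.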
Assay [12] has as its target 5-hydroxytryptamine receptor 2A (Homo sapiens) (UniProt P28223). Briefly: 5-hydroxytryptamine receptor 2A (HTR2A) small molecule antagonists, cell-based qHTS assay (AID 1963586). Also: nearly all actives have a fitted effect of over 45% in size. Also: potency is read from the fitted curve at half-maximal effect. An outline of the steps:
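CHO cells stably expressing human HTR2A were plated for 18 h at 37 C, then loaded with calcium dye for 1 h. Compounds were preincubated 5 min at room temperature before DOI (4 nM solution) was added. Kinetic fluorescence was read for 3 min.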

The target is the same in assay [13]. Briefly: 5-hydroxytryptamine receptor 2A (HTR2A) small molecule agonists, cell-based qHTS assay (AID 1963587). Also: nearly all actives have a fitted effect of over 30% in size. Put shortly: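 CHO cells stably expressing human HTR2A, plated 18 h, loaded with calcium dye 1 h at 37 C. Agonist mode: compounds added and intracellular calcium fluorescence recorded kinetically for 2 min at 1 sec intervals.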
The target in assay [14] is Muscarinic acetylcholine receptor M1 (Homo sapiens) (UniProt P11229). Briefly: Cholinergic receptor muscarinic 1 (CHRM1) small molecule agonists, cell-based qHTS assay (AID 1963589). Also: nearly all actives have a fitted effect of over 35% in size. Put shortly: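 Fluorescent calcium dye reports M1 activation in stably transfected CHO cells. Compounds, 15 concentrations, added after 1 h dye loading at 37 C; kinetic reading at 1 sec intervals.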

The target of assay [15] is D(2) dopamine receptor (Homo sapiens) (UniProt P14416). Put plainly: Dopamine D2 receptor (DRD2) small molecule antagonists, cell-based qHTS assay (AID 1963595; active = well fitted inhibition curve with a large enough effect in the signal ratio in the repeat runs, with a control signal flat; the % refers to the signal ratio). An outline of the steps: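 Antagonist mode in DRD2-HEK293 cells: after compound addition with 0.1 mM Ro20-1724, cells received quinpirole (12 nM) and NKH477 (200 nM) for 30 min at room temperature; HTRF cAMP read after 1 h detection.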

Assay [16] addresses Muscarinic acetylcholine receptor M1 (Homo sapiens) (UniProt P11229). Put plainly: Cholinergic receptor muscarinic 1 (CHRM1) small molecule antagonists, cell-based qHTS assay (AID 1963588). Also: nearly all actives have a fitted effect of over 40% in size. Put shortly: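 Compounds were tested at 15 concentrations in three independent runs. Dye-loaded CHRM1-CHO cells were exposed 5 min at room temperature before stimulation by acetylcholine added at 50nM. Intracellular calcium was read kinetically on FDSS for 3 min.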

Assay [17] in a line: cAMP Responsive Elements (CRE) small molecule agonists, cell-based qHTS assay (AID 1963590). Put shortly: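 Compound exposure lasted 3 h at 37 C/5% CO2 in CRE-bla HEK 293T cells grown in assay medium with 10% dialyzed FBS and 25 mM HEPES. Reporter signal came from LiveBLAzer B/G FRET substrate, 2 h, room temperature.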
Assay [18] can be described thus: cAMP Responsive Elements (CRE) small molecule antagonists, cell-based qHTS assay (AID 1963591; active = well fitted inhibition curve with a large enough effect in the signal ratio in the repeat runs, not every such curve was filed as active; the % refers to the signal ratio). Put shortly: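 Stimulation used NKH477 at a final 0.25 uM for 3 h in compound-treated CRE-bla HEK293T cells, seeded 18 h beforehand. Reporter activity was measured with LiveBLAzer B/G FRET substrate after 2 h at room temperature.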
The target of assay [19] is Beta-2 adrenergic receptor (Homo sapiens) (UniProt P07550). Put plainly: Adrenergic beta2 receptor (ADRB2) small molecule antagonists, cell-based qHTS assay (AID 1963592). Also: series mostly up to about 92 µM; nearly all actives have a fitted effect of over 50% in size. An outline of the steps:
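Assay format: CHO-ADRB2 cells, 18-20hr seeding at 37C/5% CO2, then compound plus 1nM isoproterenol agonist mix for 0.5hr RT. Homogeneous time-resolved fluorescence cAMP detection after 1hr, expressed as 665/615 nm ratio.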

For assay [20], the target named is D(2) dopamine receptor (Homo sapiens) (UniProt P14416). Briefly: Dopamine D2 receptor (DRD2) small molecule agonists, cell-based qHTS assay (AID 1963594). Also: nearly all actives have a fitted effect of over 35% in size. Put shortly:
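HEK293 cells stably expressing human DRD2, pre-treated with PDE inhibitor Ro20-1724 (0.1 mM final) and compound 10 min at room temperature, then stimulated with NKH477 (200nM […]) for 30 min. cAMP read by HTRF (665/620 nm).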

Each structure is given as a SMILES string. Inconclusive results are not listed. Activity calls are given as the source filed them. Unless noted, calls follow the shape of the full dose curve.

KiSS-1 receptor (Homo sapiens), sequence (Q969F8 whole entry, looked up): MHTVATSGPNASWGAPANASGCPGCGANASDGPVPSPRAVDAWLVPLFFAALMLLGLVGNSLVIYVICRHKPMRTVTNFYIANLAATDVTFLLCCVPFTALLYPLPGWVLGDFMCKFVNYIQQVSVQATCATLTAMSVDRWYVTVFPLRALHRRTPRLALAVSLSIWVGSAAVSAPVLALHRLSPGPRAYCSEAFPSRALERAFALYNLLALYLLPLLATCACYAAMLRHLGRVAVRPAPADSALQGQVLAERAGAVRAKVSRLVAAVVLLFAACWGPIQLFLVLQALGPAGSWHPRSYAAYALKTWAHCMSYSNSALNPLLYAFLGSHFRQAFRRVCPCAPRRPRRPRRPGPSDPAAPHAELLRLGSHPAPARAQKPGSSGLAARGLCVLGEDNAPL
Beta-2 adrenergic receptor (Homo sapiens), sequence (P07550 whole entry, looked up): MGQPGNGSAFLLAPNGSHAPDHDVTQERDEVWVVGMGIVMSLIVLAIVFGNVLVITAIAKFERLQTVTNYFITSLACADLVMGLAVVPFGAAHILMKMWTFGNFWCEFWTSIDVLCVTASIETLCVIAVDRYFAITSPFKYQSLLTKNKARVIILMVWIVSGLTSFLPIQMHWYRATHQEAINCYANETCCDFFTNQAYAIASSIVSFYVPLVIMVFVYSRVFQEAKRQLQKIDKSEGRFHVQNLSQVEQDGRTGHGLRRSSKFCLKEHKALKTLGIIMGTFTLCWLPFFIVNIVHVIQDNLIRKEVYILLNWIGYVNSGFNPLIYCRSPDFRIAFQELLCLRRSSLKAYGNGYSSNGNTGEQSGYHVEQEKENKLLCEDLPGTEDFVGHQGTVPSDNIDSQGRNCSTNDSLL
D(2) dopamine receptor (Homo sapiens), sequence (P14416 whole entry, looked up): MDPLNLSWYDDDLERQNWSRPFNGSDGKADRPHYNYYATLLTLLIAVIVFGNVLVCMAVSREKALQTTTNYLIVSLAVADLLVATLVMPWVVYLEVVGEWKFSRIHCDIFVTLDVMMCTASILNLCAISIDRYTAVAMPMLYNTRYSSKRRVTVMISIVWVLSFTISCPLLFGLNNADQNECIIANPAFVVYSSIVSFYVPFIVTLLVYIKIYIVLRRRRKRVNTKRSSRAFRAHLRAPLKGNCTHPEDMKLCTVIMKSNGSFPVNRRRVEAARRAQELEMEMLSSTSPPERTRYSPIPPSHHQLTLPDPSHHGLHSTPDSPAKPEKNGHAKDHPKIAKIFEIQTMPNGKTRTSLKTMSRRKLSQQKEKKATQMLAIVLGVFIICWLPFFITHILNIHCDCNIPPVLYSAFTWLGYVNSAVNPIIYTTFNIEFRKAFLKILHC
Gonadotropin-releasing hormone receptor (Homo sapiens), sequence (P30968 whole entry, looked up): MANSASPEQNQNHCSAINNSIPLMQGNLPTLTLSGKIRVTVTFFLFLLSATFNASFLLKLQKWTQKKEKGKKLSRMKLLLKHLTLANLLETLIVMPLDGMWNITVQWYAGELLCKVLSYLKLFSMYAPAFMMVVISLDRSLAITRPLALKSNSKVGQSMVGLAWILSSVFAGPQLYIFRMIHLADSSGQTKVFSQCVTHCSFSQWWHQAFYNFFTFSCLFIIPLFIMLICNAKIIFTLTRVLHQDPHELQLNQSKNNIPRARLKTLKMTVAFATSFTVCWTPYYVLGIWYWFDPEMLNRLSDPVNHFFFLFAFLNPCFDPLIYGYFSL
Muscarinic acetylcholine receptor M1 (Homo sapiens), sequence (P11229 whole entry, looked up): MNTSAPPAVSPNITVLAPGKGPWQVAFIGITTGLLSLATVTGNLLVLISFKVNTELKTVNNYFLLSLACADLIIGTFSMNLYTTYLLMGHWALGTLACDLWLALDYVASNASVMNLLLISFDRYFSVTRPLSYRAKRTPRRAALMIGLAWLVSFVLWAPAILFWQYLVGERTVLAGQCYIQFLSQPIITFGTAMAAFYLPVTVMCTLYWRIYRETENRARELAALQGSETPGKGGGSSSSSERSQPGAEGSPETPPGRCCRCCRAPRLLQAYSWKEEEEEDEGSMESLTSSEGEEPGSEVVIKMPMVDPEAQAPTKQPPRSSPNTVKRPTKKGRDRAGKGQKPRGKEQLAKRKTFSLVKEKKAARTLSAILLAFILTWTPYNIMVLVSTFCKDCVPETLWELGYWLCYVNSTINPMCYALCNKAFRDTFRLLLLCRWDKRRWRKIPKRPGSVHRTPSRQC
5-hydroxytryptamine receptor 2A (Homo sapiens), sequence (P28223 whole entry, looked up): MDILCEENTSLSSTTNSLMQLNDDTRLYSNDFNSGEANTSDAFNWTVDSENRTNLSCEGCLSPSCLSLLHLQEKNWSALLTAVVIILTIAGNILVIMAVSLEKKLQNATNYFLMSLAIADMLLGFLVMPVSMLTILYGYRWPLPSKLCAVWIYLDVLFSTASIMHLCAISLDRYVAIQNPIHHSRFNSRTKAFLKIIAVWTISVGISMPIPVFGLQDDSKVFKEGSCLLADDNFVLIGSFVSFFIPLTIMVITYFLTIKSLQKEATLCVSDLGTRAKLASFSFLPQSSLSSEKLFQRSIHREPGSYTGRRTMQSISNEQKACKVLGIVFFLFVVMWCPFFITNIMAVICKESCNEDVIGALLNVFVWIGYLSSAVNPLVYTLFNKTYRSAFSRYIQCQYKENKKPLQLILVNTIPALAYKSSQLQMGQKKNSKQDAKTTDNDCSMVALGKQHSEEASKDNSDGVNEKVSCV

Consider `O=C1C(Cl)C(CCl)CN1c1cccc(C(F)(F)F)c1` (stereo not given), for which the Potency entry in [1], in assay [2], in assay [3], in [4], in assay [5] and in assay [6] was “inactive” in each case. Also, the Potency entry in assay [7], in [8], in [9], in assay [10], in assay [11] and in assay [12] was “inactive” each time. The Potency result in assay [13], in [14] and in [15] was “inactive” in each case.

Turning to `ClCc1cccc(Cl)c1`, the Potency result in assay [1], in assay [2], in assay [3], in assay [4], in assay [5] and in [6] was “inactive” throughout. In addition, the Potency entry in [7], in [8], in assay [9], in assay [10], in [11] and in assay [13] was “inactive” throughout. For the same molecule, the Potency result in assay [16], in assay [14], in assay [17], in [18], in assay [19] and in assay [15] was “inactive” throughout.

As to `CNNC`, the Potency entry in assay [1], in [2], in [3], in [4], in [5] and in assay [6] was “inactive” in each case. For the same molecule, the Potency entry in [7], in assay [8], in assay [9], in assay [10], in assay [11] and in assay [12] was “inactive” in each case. Besides, the Potency entry in assay [13], in assay [16], in assay [14], in assay [20] and in assay [15] was “inactive” throughout.

Turning to `C[N+](C)(C)CC1CO1` (stereo not given), the Potency result in assay [1], in assay [2], in [3], in assay [4], in [5] and in assay [6] was “inactive” in each case. Moreover, the Potency result in assay [7], in assay [8], in assay [9], in assay [10], in [11] and in [12] was “inactive” in each case. In addition, the Potency result in [13], in assay [16], in assay [17], in assay [18], in assay [19] and in assay [20] was “inactive” each time. Besides, the Potency result in assay [15] was “inactive”.

For `CN1CCc2cc(Cl)c(O)cc2[C@H]2c3ccccc3CC[C@@H]21`, the Potency result in assay [1], in assay [2], in [3], in assay [4], in [5] and in assay [6] was “inactive” in each case. For the same molecule, the Potency result in assay [7], in [8], in [9], in assay [10], in [11] and in [13] was “inactive” each time. The Potency result in [16], in assay [14], in assay [18] and in assay [20] was “inactive” each time. Besides, the Potency in assay [12] was 0.0326 µM (active).

As to `Nc1cc(Cl)ccc1Cl`, the Potency entry in [1], in [2], in assay [3], in assay [4], in [5] and in assay [6] was “inactive” each time. The Potency result in assay [7], in assay [8], in assay [9], in [10], in assay [11] and in assay [13] was “inactive” in each case. Also, the Potency entry in assay [16], in assay [14], in [17], in assay [18], in assay [19] and in assay [20] was “inactive” in each case. Besides, in assay [15], the Potency entry was “inactive”.

`CS(=O)(=O)c1ccc(C(=O)C2C(=O)CCCC2=O)c(Cl)c1COCC(F)(F)F`: the Potency result in assay [1], in [2], in assay [3], in assay [4], in assay [5] and in assay [6] was “inactive” in each case. In addition, the Potency result in assay [7], in assay [8], in assay [9], in [10], in assay [11] and in assay [12] was “inactive” each time. Besides, the Potency result in assay [13], in assay [16], in [20] and in [15] was “inactive” each time.

On to `Cc1c([N+](=O)[O-])cc2c(c1[N+](=O)[O-])C(C)(C)CC2(C)C`, for which the Potency result in [1], in assay [3], in assay [4], in assay [5], in [6] and in assay [7] was “inactive” in each case. Also, the Potency entry in assay [8], in assay [9], in assay [10], in assay [11], in assay [12] and in assay [13] was “inactive” each time. The Potency result in [16], in assay [14], in [17], in assay [19], in assay [20] and in assay [15] was “inactive” each time. For the same molecule, the Potency in assay [2] is 48.6 µM (active).
